Results published in PubChem BioAssay (Tox21).
Inconclusive results are not listed. A call without a number means that no potency is given here. A number with no mark means an inactive call. Calls of active or inactive are those of the source. The call rests on the fitted dose curve.

Each compound was assayed against Progesterone receptor (Homo sapiens) (UniProt P06401) (assay: qHTS assay to identify small molecule agonists of the progesterone receptor (PR) signaling pathway (AID 1346784; further: nearly all actives have a fitted effect of over 30% in size)). Conditions: PR-UAS-bla HEK293T, beta-lactamase FRET ratio, 16 h; series mostly up to 92.4 µM.
Sequence of Progesterone receptor (Homo sapiens) (P06401 whole entry, looked up): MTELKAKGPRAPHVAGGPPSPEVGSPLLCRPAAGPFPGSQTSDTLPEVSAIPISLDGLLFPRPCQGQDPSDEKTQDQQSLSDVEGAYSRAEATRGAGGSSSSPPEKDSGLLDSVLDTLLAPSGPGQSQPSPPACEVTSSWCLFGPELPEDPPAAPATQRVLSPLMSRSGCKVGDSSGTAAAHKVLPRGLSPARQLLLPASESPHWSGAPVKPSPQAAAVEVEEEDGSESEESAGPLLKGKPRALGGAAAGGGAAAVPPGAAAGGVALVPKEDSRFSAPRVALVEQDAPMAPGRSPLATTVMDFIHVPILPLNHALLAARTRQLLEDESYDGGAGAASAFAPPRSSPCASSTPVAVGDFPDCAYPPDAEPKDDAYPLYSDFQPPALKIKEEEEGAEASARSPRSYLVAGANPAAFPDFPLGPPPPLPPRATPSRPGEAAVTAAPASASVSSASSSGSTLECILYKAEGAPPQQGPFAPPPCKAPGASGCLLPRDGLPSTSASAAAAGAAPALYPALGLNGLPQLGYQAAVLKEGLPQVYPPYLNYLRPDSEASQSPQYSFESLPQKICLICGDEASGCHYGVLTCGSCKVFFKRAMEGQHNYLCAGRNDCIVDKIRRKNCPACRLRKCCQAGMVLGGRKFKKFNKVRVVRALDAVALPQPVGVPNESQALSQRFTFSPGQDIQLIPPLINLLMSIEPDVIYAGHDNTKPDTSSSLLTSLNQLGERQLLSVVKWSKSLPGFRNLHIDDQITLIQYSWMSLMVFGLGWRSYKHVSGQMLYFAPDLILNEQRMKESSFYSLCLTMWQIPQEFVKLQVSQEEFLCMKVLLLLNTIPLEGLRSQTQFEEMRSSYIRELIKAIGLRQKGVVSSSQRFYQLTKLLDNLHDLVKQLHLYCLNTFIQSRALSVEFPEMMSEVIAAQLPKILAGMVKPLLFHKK
Excerpt: U.S. Tox21 Program National Center for Advancing Translational Sciences [NCATS] NIH Chemical Genomics Center [NCGC] U.S. Environmental Protection Agency [EPA] National Institutes of Environmental Health Sciences [NIEHS] National Toxicology Program [NTP] U.S. Food and Drug Administration [FDA] […] Endocrine disrupting chemicals (EDCs) and their interactions with steroid hormone receptors like PR causes disruption of normal endocrine function. To identify the compounds that activate PR signaling, a PR-UAS-bla GripTite cell line i.e. PR-UAS-bla HEK 293T (Invitrogen, Carlsbad, CA, USA) containing a beta-lactamase reporter gene under the control of an Upstream Activator Sequence (UAS) was used to screen Tox21 10K compound library.
Tox21 Assay Protocol Summary: PR-UAS-bla HEK 293T cells were dispensed at 3,000 cells/5 uL of assay medium containing 2% charcoal stripped FBS per well into black wall/clear-bottom 1536-well plates using a Multidrop Combi (ThermoFisher Scientific, Waltham, MA) dispenser. After the assay plates were incubated at a 37C and 5% CO2 for 6hr, 23 nL of compounds dissolved in DMSO, positive controls or DMSO only was transferred to the assay plate by a Pintool station (Kalypsys, San Diego, CA). The plates were incubated at 37C and 5% CO2 for 16hr. Then 1 uL of LiveBLAzer B/G FRET substrate was added using a BioRAPTR FRD (Flying Reagent Dispenser, Aurora Discovery, San Diego, CA). After the plates were incubated at room temperature for 2 hours, fluorescence intensity was measured by an Envision plate reader (PerkinElmer, Shelton, CT).

Row | SMILES | Potency | activation
1 | O=Cc1ccccc1S(=O)(=O)O | inactive | –
2 | O=S(=O)(O)CC(O)CCl (stereo not given) | inactive | –
3 | COc1cc(OC)cc(OC)c1 | inactive | –
4 | CCCCCCCCS(=O)(=O)O | inactive | –
5 | N#Cc1cc(NC(=O)C(=O)O)c(Cl)c(NC(=O)C(=O)O)c1 | inactive | –
6 | CCc1ncc(C)[nH]1 | inactive | –
7 | C=COCCCCO | inactive | –
8 | O=C[C@@H](O)[C@H](O)[C@H](O)CO | inactive | –
9 | CNC(C)=O | inactive | –
10 | CNCCc1ccccn1 | inactive | –
11 | CC(C)(C)NCC(O)COc1cccc2c1CCC(=O)N2 (stereo not given) | inactive | –
12 | N[C@H]1C(O)O[C@H](CO)[C@@H](O)[C@@H]1O (stereo not given in full) | inactive | –
13 | CC(=O)Oc1ccc(C(C)=O)cc1 | inactive | –
14 | CC(C)OC(=O)C(C(=O)OC(C)C)=C1SC=CS1 | inactive | –
15 | O=C(c1ccccc1)c1cccc(O)c1 | inactive | –
16 | Nc1cc(S(=O)(=O)O)ccc1O | inactive | –
17 | CCCCC(CC)COC(=O)CC#N (stereo not given) | inactive | –
18 | CC(CN1CC(=O)NC(=O)C1)N1CC(=O)NC(=O)C1 (stereo not given) | inactive | –
19 | CC(C)C(C)C | inactive | –
20 | NCC1CCC(C(=O)Oc2ccc(CCC(=O)O)cc2)CC1 (stereo not given) | inactive | –

Row | SMILES | Potency | activation
21 | Clc1cc(Cl)c(Cl)c(Cl)c1Cl | inactive | –
22 | O=C(O)Cc1c(Cl)ccc(Cl)c1Cl | inactive | –
23 | CCC(C)SSC(C)CC (stereo not given) | inactive | –
24 | CC(C)(O)CCCC1=CCC(C=O)CC1 (stereo not given) | inactive | –
25 | CCCC(=O)OC | inactive | –
26 | C[n+]1ccccc1/C=N/O | inactive | –
27 | CN1C(CCl)Nc2cc(Cl)c(S(N)(=O)=O)cc2S1(=O)=O (stereo not given) | inactive | –
28 | CCN1CCN(C(=O)N[C@@H](C(=O)N[C@@H]2C(=O)N3[C@@H]2SC(C)(C)[C@H]3C(=O)O)c2ccccc2)C(=O)C1=O | inactive | –
29 | CSC(=O)c1cccc2nnsc12 | inactive | –
30 | C=CCN1CCc2nc(N)sc2CC1 | inactive | –
31 | Cc1ccc2ccccc2n1 | inactive | –
32 | N#CC1(N)CCCCC1 | inactive | –
33 | CC/C=C\CCCCCCCCCCOC(C)=O | inactive | –
34 | C/C=C/C(=O)CCCC | inactive | –
35 | C=CCOC(=O)CCCCCCCC | inactive | –
36 | BrCCOc1ccccc1 | inactive | –
37 | Cc1nc2ccc(Cl)cc2[nH]1 | inactive | –
38 | CCCCCCCCCCCCCC(=O)OCC | inactive | –
39 | CCCCN(CCCC)CCCCCCN(CCCC)CCCC | inactive | –
40 | CN(C)CCCN(C)C | – | -0.0517% [at 8.39 µM]
